# Test results from article PMC4336329 (PLoS ONE, 2015).
# Among all 310,000 compounds or so, about 14,000 (4.5%) showed an effect of 50% or more. The effect is printed as a negative number. The entries come from a sample that favours strong results as a whole.
# Molecular target: human ether-à-go-go-related gene (hERG) potassium channel (human, UniProt Q12809)
# Assay: primary screen, population patch clamp on CHO cells stably expressing hERG; higher = less effect of the substance
# 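Further: peak tail current of the secondary pulse compared with the same well before compound.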
# Sequence of human ether-à-go-go-related gene (hERG) potassium channel (Q12809 whole entry, looked up): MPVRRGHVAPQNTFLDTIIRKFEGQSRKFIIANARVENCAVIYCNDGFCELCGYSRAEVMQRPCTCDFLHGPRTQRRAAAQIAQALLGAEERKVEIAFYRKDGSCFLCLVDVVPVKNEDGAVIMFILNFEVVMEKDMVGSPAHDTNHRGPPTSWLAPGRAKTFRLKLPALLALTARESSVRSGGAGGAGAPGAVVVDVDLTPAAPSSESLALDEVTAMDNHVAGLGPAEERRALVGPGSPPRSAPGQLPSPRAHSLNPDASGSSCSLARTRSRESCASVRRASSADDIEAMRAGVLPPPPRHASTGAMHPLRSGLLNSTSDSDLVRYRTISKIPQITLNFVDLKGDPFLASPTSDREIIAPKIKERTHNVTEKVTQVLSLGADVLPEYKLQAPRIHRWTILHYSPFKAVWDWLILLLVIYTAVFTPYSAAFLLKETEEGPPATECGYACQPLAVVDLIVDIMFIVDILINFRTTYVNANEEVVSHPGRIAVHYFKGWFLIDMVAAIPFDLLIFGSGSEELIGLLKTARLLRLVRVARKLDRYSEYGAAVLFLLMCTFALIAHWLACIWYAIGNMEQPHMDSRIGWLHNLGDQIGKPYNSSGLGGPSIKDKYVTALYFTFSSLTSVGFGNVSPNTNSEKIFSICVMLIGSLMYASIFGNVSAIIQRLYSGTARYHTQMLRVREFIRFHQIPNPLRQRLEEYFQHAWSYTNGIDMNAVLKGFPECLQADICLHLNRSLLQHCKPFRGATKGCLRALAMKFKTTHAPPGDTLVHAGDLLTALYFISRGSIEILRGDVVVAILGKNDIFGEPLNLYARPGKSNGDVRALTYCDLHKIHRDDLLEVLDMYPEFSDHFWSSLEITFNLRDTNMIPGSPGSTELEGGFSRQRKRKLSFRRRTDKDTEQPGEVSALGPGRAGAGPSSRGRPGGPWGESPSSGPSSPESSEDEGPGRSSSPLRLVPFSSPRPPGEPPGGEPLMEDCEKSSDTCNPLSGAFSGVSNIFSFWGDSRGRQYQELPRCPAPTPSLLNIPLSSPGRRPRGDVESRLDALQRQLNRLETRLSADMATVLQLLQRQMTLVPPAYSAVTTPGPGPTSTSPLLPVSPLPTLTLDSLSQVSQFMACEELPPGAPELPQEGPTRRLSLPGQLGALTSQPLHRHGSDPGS
row,SMILES,"hERG current change (%, negative = inhibition) at 10uM"
1,CC(C)/C=C1\CCc2c([nH]c3ccccc23)C1=O,9.91%
2,CCCNC(=O)c1nc2ncc(Br)cn2n1,-31.1%
3,O=C(Nc1ccccc1)C1CCN(C(=O)c2ccc(Br)cc2)CC1,-59.3%
4,COc1cccc(C(=O)Nc2ccc(NC(=O)Cc3ccccc3)cc2)c1,-24.1%
5,COc1cc(NC(=O)C(C)N2CCN(C(=O)C3CC3)CC2)cc(OC)c1 (centres unmarked),-16.1%
6,Cl.O=C(Nc1ccc(C(=O)OC[C@@H]2CCCN3CCCC[C@H]23)cc1)c1cccc(Br)c1,-69.3%
7,Cc1ccc(-n2c(-c3ccc(Cl)cc3)c[n+]3c2CCC3)cc1.[Br-],-62.4%
8,C=C(C)c1cccc(C(C)(C)NC(=O)NC2CCCC2)c1,15.1%
9,Cc1cc(Cl)c(S(=O)(=O)Nc2ccccn2)cc1OCC(N)=O,-71.8%
10,O=c1[nH]cnc2cc(-c3ccc(Br)cc3)sc12,12.3%
11,Br.CCCn1c(=N)n(CC(=O)c2ccc(Cl)cc2)c2ccccc21,-53%
12,Cc1ccc(/C=C(\NC(=O)c2ccccc2)C(=O)NC2CCN(Cc3ccccc3)CC2)o1,-55.5%
13,c1csc(-c2nn3c(Cn4nnc5ccccc54)nnc3s2)c1,16.6%
14,CC(=O)c1ccc2c(c1)OCCOCCOc1ccc(C(C)=O)cc1OCCOCCO2,-76.6%
15,CCOc1ccccc1C(=O)N(CN1CCCC1=O)c1cccc(Cl)c1,-3.65%
16,CC(c1ccco1)N(C(=O)c1ccccc1NS(=O)(=O)c1ccc(Cl)c([N+](=O)[O-])c1)c1ccccn1 (centres unmarked),-6.14%
17,Cc1cccc(OCCCC(=O)NNC(=O)c2ccc(F)cc2)c1,-7.21%
18,COc1ccc(C2=CC(c3ccc(C)cc3)n3nnnc3N2)cc1 (centres unmarked),-6.67%
19,CCOc1ccccc1NC(=O)NC1(C(=O)N2CCOCC2)CCCCC1,15.6%
20,CC1(C2CC2)NC(=O)N(CC(=O)Nc2ccc(Cl)c([N+](=O)[O-])c2)C1=O (centres unmarked),-1.15%
21,Cc1cccc(N2CCN(CC(=O)Nc3ccc(-n4cnnn4)cc3)CC2)c1C,12.8%
22,Cc1ccc(NC(=O)CC(C(=O)O)c2ccccc2)cc1 (centres unmarked),8.15%

row,SMILES,"hERG current change (%, negative = inhibition) at 10uM"
1,CN1CCN(C(=S)SCC(=O)Nc2ccc(Cl)cc2C(=O)c2ccccc2)CC1,-29.8%
2,COc1cc(/C=C2/C(=N)N3N=C(CC(=O)N4CCOCC4)SC3=NC2=O)ccc1OC(C)c1ccccc1 (centres unmarked),11.7%
3,O=C(Nc1cccc(S(=O)(=O)N2CCOCC2)c1)c1ccccc1[N+](=O)[O-],0.195%
4,O=C(c1ccc(Br)o1)N1CCN(c2ccc3nnc(-c4ccc(F)cc4)n3n2)CC1,-46.4%
5,COc1ccc(OC)c(C2=NS(=O)(=O)N(C)C(C(=O)NCc3cccs3)=C2)c1,-28%
6,N=c1c2c3c(sc2ncn1N)CCCCC3,-12.6%
7,COc1ccc(C2SCC(=O)N2c2c(C)n(C)n(-c3ccccc3)c2=O)cc1OC (centres unmarked),13.6%
8,Cc1ccc(NC(=O)c2ccc(Cl)c(NC(=O)c3cccs3)c2)cc1,-12.5%
9,COc1cc(NC(=O)NCC2CCN(Cc3ccccc3F)CC2)cc(OC)c1,-14.9%
10,CN1c2ccccc2-c2nc3ccccc3n2C1c1ccco1 (centres unmarked),-15.3%
11,COc1ccccc1-c1cc(C(=O)Nc2c(C)n(C)n(-c3ccccc3)c2=O)no1,-34.9%
12,CCOC(=O)c1ccc(N=C(C)c2c(O)[nH]c(=O)[nH]c2=O)cc1,10.8%
13,O=C(CN1C(=O)S/C(=C\c2ccc(C(=O)O)cc2)C1=O)Nc1ccccc1,19%
14,Cc1ccc(C(=O)c2cc([N+](=O)[O-])ccc2N2CCCCC2)cc1,-5.08%
15,C=CCNC(=S)N1CCN(c2ccc([N+](=O)[O-])cc2)CC1,-63.6%
16,O=C(Nc1ccc(S(=O)(=O)N2CCN(c3ccccc3)CC2)cc1)c1cccs1,8.53%
17,COc1ccc(C(C(=O)NC2CCCCC2)N(C(=O)c2ccccn2)c2cccnc2)cc1 (centres unmarked),22.4%
18,CC[n+]1c(C)n(-c2ccccc2)c2ccc(NC(C)=O)cc21.[I-],11%
19,CC[N+]12CCC(CC1)C(=C(c1ccccc1)c1ccccc1)C2.[Br-],-73.6%
20,COc1ccc(CC2(CO)CCN(C/C=C/c3ccccc3OC)CC2)cc1,-72.8%
21,CCCCn1c(N)c(N(CCOC)C(=O)C2CCN(S(=O)(=O)c3ccc(F)cc3)CC2)c(=O)[nH]c1=O,-1.06%
22,Cn1c(N2C(=O)CC(Cc3ccccc3)C2=O)nc2ccccc21 (centres unmarked),-17.6%

row,SMILES,"hERG current change (%, negative = inhibition) at 10uM"
1,O=c1[nH]ncc2c3ccccc3n(Cc3ccccc3)c12,15.8%
2,O=C(C1CC1)N1c2ccccc2Sc2ccccc21,7.2%
3,O=c1nc(-c2ccccc2)n(-c2ccccc2)[nH]1,1.69%
4,O=C(Nc1cccc(Cl)c1)N1CCCC1,5.7%
5,O=C(NN1C(=O)c2cc(Br)ccc2NC1c1ccccc1Cl)c1ccncc1 (centres unmarked),8.83%
6,COCC1CCN(Cc2cn[nH]c2-c2ccc(OC)c(F)c2)C1 (centres unmarked),-4.22%
7,COc1cccc(-c2cc(=O)[nH][nH]2)c1,18%
8,Cc1c(C)n(Cc2ccccc2)c2ccc(C(=O)NCCN3CCOCC3)cc12,-3.43%
9,O=c1c2ccccc2nnn1Cc1ccc(Br)cc1,8.66%
10,CCOc1ccc(C(=O)O/N=C(\N)c2ccc([N+](=O)[O-])cc2)cc1OCC,-6.93%
11,Cc1ccc(-c2cc(C(=O)N3CCOCC3)c3ccccc3n2)cc1,-3.91%
12,Cc1ccc(NC(=O)c2ccco2)c(NC(=O)c2ccccc2C)c1,17.9%
13,O=C(Nc1ccc(F)cc1)C1CCN(C(=O)c2ccc(F)cc2)CC1,-37.4%
14,CCCCCn1c(=NC(=O)c2ccco2)c(C(=O)OCC)cc2c(=O)n3ccccc3nc21,-73.5%
15,CCC(COC)NCc1cn(-c2ccc(OC)cc2)nc1-c1cccc(F)c1 (centres unmarked),-70.3%
16,C=C(C)CNC(=S)N/N=C1\CCCCc2ccccc21,-60.3%
17,COc1cc(C(=O)Nc2cc(C)cc(C)c2)c(-n2cnnn2)cc1OC,14.7%
18,Cc1cccc(N2CCN(CCc3ccccc3)CC2)c1C,-75.1%
19,CC(C)(CO)CN1CCC(n2nccc2NC(=O)C2CCCC2)CC1,11.4%
20,O=C(COc1ccc(Cl)cc1)N1CCN(Cc2ccc3c(c2)OCO3)CC1,-52.6%
21,COC(=O)c1cc(C#N)c(=O)[nH]c1C,20.3%
22,CC(C)c1c(C(=O)N/N=C/c2ccc(-c3ccccc3)cc2)nnn1-c1nonc1N,26.6%

row,SMILES,"hERG current change (%, negative = inhibition) at 10uM"
1,CCOc1ccc(NS(=O)(=O)c2ccc(C(=O)NCC3(N(C)C)CCCCC3)cc2)cc1,-8.13%
2,C=CCOc1ccccc1/C=N/NC(=O)c1ccc(Cl)cc1Cl,-6.98%
3,CCCOc1ccc(C2C(=O)N(C3CCCCCC3)CC(=O)N2Cc2ccco2)cc1OC (centres unmarked),-36.7%
4,CC(C)CCOP(=O)(c1ccc(N(C)C)cc1)C(O)c1ccc(Cl)cc1Cl (centres unmarked),0.259%
5,O=C(Nc1cccc([N+](=O)[O-])c1)Nc1ccc2c(c1)OCCO2,-1.17%
6,Cc1ccc(S(=O)(=O)N2CCN(Cc3cc(=O)n4ccccc4n3)CC2)cc1C,-40.5%
7,O=S(=O)(c1ccccc1)N1CCN=C1SCc1ccc(Cl)c(Cl)c1,-2.01%
8,Cc1cc(Br)ccc1OCCCCNCCO.O=C(O)C(=O)O,-28.1%
9,CC(C)NC(=O)C1CCN(Cc2cnn(-c3ccccc3)c2-n2cccc2)CC1,-8.99%
10,Cc1cccc(NC(=O)c2cccc(N3C(=O)C4C5CCC(C5)C4C3=O)c2)c1C (centres unmarked),-7.75%
11,COc1ccc(C(C(O)C(=O)c2c[nH]c3ccccc23)N2CCN(c3ccccc3)CC2)cc1 (centres unmarked),-13.8%
12,FC(F)Sc1ccc(-n2cc(-c3ccc(Cl)cc3)[n+]3c2CCC3)cc1.[Br-],-74.3%
13,COc1ccc(N(CC(=O)NCc2ccncc2)S(=O)(=O)c2ccc(C)c([N+](=O)[O-])c2)cc1,-50.9%
14,Cc1oc2ccc(Br)cc2c(=O)c1-c1nn[nH]n1,3.71%
15,CC(CN1CCN(Cc2ccccc2)CC1)c1ccccc1.O=C(O)C(=O)O (centres unmarked),-14%
16,COc1ccccc1CNC(=S)Nc1ccc2nc(N3CCN(C)CC3)cc(C)c2c1,-1.77%
17,CCOc1ccc(NC(=O)NCC2CCN(Cc3ccc(F)cc3)CC2)cc1,-76.4%
18,CCCCC(=O)Nc1ccc(NC(=S)NC(=O)CC)cc1OC,-0.84%
19,CN(CC(=O)NCc1ccc(F)cc1)Cc1cccc(Cl)c1,4.92%
20,COc1ccccc1C(=O)Nc1ccccc1N1CCCCC1,-22.4%
